The text below walks through data of PubChem BioAssay.

Unmarked numbers belong to inactive results. The rule behind the calls is not given here.

A word on the inhibition: it is the percentage by which the read-out fell short of the control.

The target in the test is Pantothenate synthetase (Mycobacterium tuberculosis (strain ATCC 25618 / H37Rv)) (UniProt P9WIL5). Nature of the test: Coupled enzyme confirmation of inhibitors against recombinant Mtb PanC (AID 375).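 Note: 0% = full reaction with vehicle and 100% = no enzyme background.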 Conditions: coupled enzyme assay; at 10 µM, hits give high values.
Chain of Pantothenate synthetase (Mycobacterium tuberculosis (strain ATCC 25618 / H37Rv)) (P9WIL5 whole entry, looked up): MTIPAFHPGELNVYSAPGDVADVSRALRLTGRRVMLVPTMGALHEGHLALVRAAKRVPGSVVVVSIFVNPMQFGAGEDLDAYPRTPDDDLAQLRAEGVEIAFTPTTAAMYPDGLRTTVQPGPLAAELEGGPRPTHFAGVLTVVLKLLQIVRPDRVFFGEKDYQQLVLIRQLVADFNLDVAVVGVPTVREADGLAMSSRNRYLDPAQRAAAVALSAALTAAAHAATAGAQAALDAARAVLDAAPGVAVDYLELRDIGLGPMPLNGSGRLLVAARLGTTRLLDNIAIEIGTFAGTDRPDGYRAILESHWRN
Take `Cn1c(=O)c2c(nc(NCc3ccco3)n2C/C=C/c2ccccc2)n(C)c1=O`: the inhibition was 0%.

`COc1ccc(CCn2c(=N)c(C(=O)NCc3ccco3)cc3c(=O)n4ccccc4nc32)cc1`: the inhibition was 0%.

As to `CCOc1cc(C2c3c(n[nH]c3C)C(=O)N2c2ccc(Br)cc2)ccc1O` (centres undefined), the inhibition is 0%.

With `O=C(NCCC1=CCCCC1)C1CCN(S(=O)(=O)c2cccc3cccnc23)CC1`, the inhibition is 19%.

Regarding `COCCNc1oc(-c2ccc(C)cc2)nc1C#N`, the inhibition is 0%.

On to `CCOC(=O)C(C)(C)Sc1nc2c(cnn2-c2ccc(C)cc2)c(=O)[nH]1`, for which the inhibition is 0%.

For the compound `Cc1cc(NC(=O)Cn2cnc3c2c(=O)n(C)c(=O)n3C)n(-c2ccccc2)n1`, the inhibition was 0%.

For `Cc1c(CNCc2cccs2)c(C(=O)O)c(C)n1Cc1ccccc1`, the inhibition was 0%.

Take `CCN(CC)S(=O)(=O)c1ccc(N2CCCC2)c(C(=O)OCC(=O)/C(C#N)=C(\C)N)c1`: the inhibition was 6%.

In the case of `Cc1ccc(O)c(C(=O)c2cc(C#N)c(=O)n(CC3CCCO3)c2)c1` (centres undefined), the inhibition was 8%.

As for `Nc1nnc(SCc2cc3c(cc2Cl)OCO3)s1`, the inhibition was 7%.

On to `CCOC(=O)NC1(NCc2ccccc2)Oc2ccccc2O1`, for which the inhibition is 0%.

Take `C=CCSC1=C(C#N)C(c2ccccc2Cl)CC(=O)N1` (centres undefined): the inhibition was 0%.

As to `COc1ccc(CN(C(=O)CSc2nnc(-c3ccccc3F)o2)c2ccc(F)cc2)cc1`, the inhibition is 0%.

With `CCOC(=O)CC(C#N)c1cn(C)c2ccccc12` (centres undefined), the inhibition is 4%.

Consider `CCc1ccc(NC(=O)c2cc(-c3ccco3)on2)cc1`, for which the inhibition is 4%.

On to `CCOc1ccc(-c2nc(C#N)c(N3CCN(C)CC3)o2)cc1`, for which the inhibition is 2%.

As to `COC(=O)CSc1cc(C)nc(NC(C)=O)n1`, the inhibition is 4%.

In the case of `CCOC(=O)C(C)n1cnc2c(nnn2Cc2ccc(C)cc2)c1=O` (centres undefined), the inhibition was 0%.

Take `Cc1[nH]nc(N=CC2=C(O)CC(C)(C)CC2=O)c1-c1ccccc1`: the inhibition was 5%.

`CC1(C)NC(=O)N(CC(O)CN2CCCCC2)C1=O` (centres undefined): the inhibition was 0%.

For `CCOP(=O)(c1ccc(N(C)C)cc1)C(O)c1cc(OC)c(OC)c(OC)c1` (centres undefined), the inhibition was 0%.

For the compound `CCCCC(NC(C)=O)c1nc2ccccc2n1CCC` (centres undefined), the inhibition was 0%.

On to `C=CCN(CC=C)C(=O)Nc1cc(Cl)ccc1OC`, for which the inhibition is 0%.

As for `COc1ccc(C(C(C(=O)c2cccs2)N2CCOCC2)N2CCOCC2)cc1OC` (centres undefined), the inhibition is 0%.

Consider `C/C(=N\O)C(=O)NCc1ccccn1`, for which the inhibition is 4%.

Regarding `Cn1c(NC(=O)c2cccc(Cn3cc(Cl)cn3)c2)nc2ccccc21`, the inhibition is 8%.

As to `COc1cccc(CNC(=O)C2CCN(c3cnccn3)CC2)c1`, the inhibition is 0%.

In the case of `c1ccc(Cn2nnnc2C(c2cccs2)N2CCSCC2)cc1` (centres undefined), the inhibition was 0%.

In the case of `N#Cc1ccc(CSc2nnc(-c3cccs3)n2-c2ccccc2)cc1`, the inhibition was 0%.

In the case of `O=C(O)CC1NC(=O)N(c2ccccc2)C1=O` (centres undefined), the inhibition was 0%.

In the case of `CCN1CCc2c(C#N)c(N3CCOCC3)nc(NCc3ccccc3)c2C1`, the inhibition is 0%.

Turning to `COc1ccc(N2CCN(C(=O)CSc3ccccc3)CC2)cc1`, the inhibition was 6%.

With `Cc1nnc(SCc2ccccc2)n1N`, the inhibition is 0%.

Regarding `CCN(CC)CCN1C(=O)C(O)=C(C(=O)c2ccco2)C1c1ccccn1` (centres undefined), the inhibition is 8%.

In the case of `CC(C)(CO)NC(=O)CCCOc1ccc(Cl)cc1Cl`, the inhibition was 0%.

As for `CCC(=O)Nc1ccc(NC(=O)c2cccc(OC)c2)nc1`, the inhibition was 0%.

As to `CC(C(=O)Nc1ccccc1-c1ccccc1)N1CCOCC1` (centres undefined), the inhibition is 1%.

With `CSc1cccc(NS(=O)(=O)c2ccccc2)c1`, the inhibition is 0%.
